# PubChem BioAssay (NCI)
# About 83,000 compounds went through this panel and 20% of them were active in at least one assay; those are over-represented in the sample as a whole.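 Values shown are percent growth following 48 h exposure of cells in 96-well plates to a single concentration of compound; below 10 was considered active.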 A number with no mark means an inactive call. The source made the active and inactive calls.
# System: HCT-116 colon
# Assay: NCI-60 one-dose screen, 48 h (100 = growth as untreated, 0 = no growth, -100 = all killed)
# Conditions: 10 µM unless noted
row,Structure (SMILES),growth
1,CC(=O)NC(C)(C)C(=O)N1CCC[C@H]1C(=O)NC(C)(C)C(=O)N[C@@H](C)C(=O)NC(C)(C)C(=O)NC(C)(C)C(=O)N[C@@H](CCC(N)=O)C(=O)NC(C)(C)C(=O)N[C@H](C(=O)NC(C)(C)C(=O)NCC(=O)N[C@@H](CC(C)C)C(=O)NC(C)(C)C(=O)N1CCC[C@H]1C(=O)N[C@H](C(=O)NC(C)(C)C(=O)NC(C)(C)C(=O)N[C@@H](CCC(N)=O)C(=O)N[C@@H](CCC(N)=O)C(=O)N[C@H](CO)Cc1ccccc1)C(C)C)C(C)C,24.1% [4.25 µM]
2,NC(=S)N/N=C(/C=C/c1cn(-c2ccccc2)nc1-c1ccc(Cl)cc1)c1cc2ccccc2oc1=O,31.1%
3,Cc1ccc(/C=C/c2nn3c(-c4ccco4)nnc3s2)cc1,112%
4,COCCOc1ccc(-c2csc(NC(C)=O)n2)cc1NS(=O)(=O)c1cccc2c(N(C)C)cccc12,88.2%
5,COc1cc2cc(Oc3ccc(NC(=O)c4cccc(C(F)(F)F)c4)cc3)c(C)nc2cc1OCCN(C)C,61.2%
6,C=C(C)[C@@H]1CC[C@]2(COS(C)(=O)=O)CC[C@]3(C)[C@H](CC[C@@H]4[C@@]5(C)CCCNC(C)(C)[C@@H]5CC[C@]43C)[C@@H]12,15.6%
7,NC(=O)C(=Cc1ccc(Cl)cc1)C(N)=O,52.2%
8,CCc1ccc(NC(=O)N[C@@H](Cc2cccc(F)c2)C(=O)N[C@@H]2C(=O)N3CCC[C@H]3C(=O)N3CCCC[C@H]3C(=O)N[C@@H](C)C(=O)N3C[C@H](C)C[C@H]3C(=O)O[C@H]2C)c(F)c1,3.62% (active)
